# Measured values reported in PubChem BioAssay (NCI).
# About 83,000 compounds went through this panel and 20% of them were active in at least one assay; those are over-represented in the sample as a whole.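 A percent growth of 40 corresponds to 60% growth inhibition; 0 means no net growth; -100 means all cells died. Active threshold: below 10.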 Unmarked numbers belong to inactive results. The source made the active and inactive calls.
# System: BT-549 breast
# Experiment: NCI-60 one-dose screen, 48 h (100 = growth as untreated, 0 = no growth, -100 = all killed)
# Conditions: 10 µM unless noted
# Protocol: Growth inhibition of the BT-549 human tumor cell line is measured as a screen for anti-cancer activity. Cells are grown in 96 well plates and exposed to the test compound for 48 hours. Compounds are tested at a single concentration, which is 10^-5 M for most compounds. The reported endpoint is percent growth (GI% or GIPRCNT), where numbers from 0 - 100% represent growth inhibition, and numbers from -100% - 0 represent cell death. For example, a value of 40 represents 60% growth inhibition. A value of 0 means no net growth occurred over the course of the experiment. A value of -40 indicates 40% of cells at the beginning of the experiment died by the end of the experiment. A value of -100 means all cells are dead at the end of the experiment.
# NCI-60 Human Tumor Cell Lines Screen was performed using the standard one-dose NCI protocol, which is described in more detail at https://dtp.cancer.gov/discovery_development/nci-60/default.htm.
# Compounds with GIPRCNT values below 10 were considered active. Activity score was based on GIPRCNT using the following formula: […]
# Score is 0 for GIPRCNT values of 100 or above, 50 for GIPRCNT values of 0, and 100 for GIPRCNT values of -100.
row,Compound,growth
1,c1ccc(COc2ccc(Nc3ncnc4c3cnn4-c3ccccc3)cc2)cc1,106%
2,O=C1/C(=C/c2ccc(F)cc2)Cc2ccccc21,89.6%
3,CCCCCc1c(C)[nH]c(/C=C2\N=C(c3ccc[nH]3)C=C2Oc2ccccc2)c1C,-97.1% [100 µM] (active)
4,CC1(C)CC2(C)CC(=O)C1C(C(=O)O)C2C(=O)O (stereo not given),116%
5,Cc1ccc(-c2cc(-c3ccccc3)n(-c3ccccc3)n2)cc1,101%
6,O=C1C(=O)c2c(nc3ccc(Cl)cn23)-c2ccccc21,-99.4% (active)
7,CC[C@H]1CN2CCc3cc(OC)c(OC)cc3C2C[C@@H]1CC1NCCc2cc(OC)c(OC)cc21 (stereo not given in full),-11% (active)
8,Cn1cc(NC(=O)Nc2cc(C(=O)O)n(C)c2)cc1C(=O)O,125%
9,CC(C)CNc1nc(N=[N+]=[N-])nc(NCC(C)C)n1,56.9% [100 µM]
10,O=C(COc1ccc(/C=C2\Oc3ccc4ccccc4c3C2=O)cc1)c1ccc(Cl)cc1,24.7%
11,COc1cnc2c(c1)C(=O)c1c-2n(CCCNC(C)C)c(=O)c2cc(F)ccc12,-17.9% (active)
12,COC(=O)[C@H]1[C@H]2C[C@@H]3c4[nH]c5cc(OC)ccc5c4CCN3C[C@H]2C[C@@H](OC(=O)/C=C/c2cc(OC)c(OC)c(OC)c2)[C@@H]1OC,67.8%
13,CCC(C)C1NC(=O)C(CCNCS(=O)(=O)O)NC(=O)C(NC(=O)C(CCNCS(=O)(=O)O)NC(=O)C(NC(=O)C(CCNCS(=O)(=O)O)NC(=O)CCCCC(C)C)C(C)O)CCNC(=O)C(C(C)O)NC(=O)C(CCNCS(=O)(=O)O)NC(=O)C(CCNCS(=O)(=O)O)NC(=O)C(C(C)CC)NC1=O (stereo not given),66.3%
14,COc1ccc(C2CC(c3ccc(Nc4ccnc5cc(Cl)ccc45)cc3)=NN2C(C)=O)cc1 (stereo not given),68.5%
15,CCSCC1CC(O)(c2ccccc2)C(c2ccccc2)C(c2ccc(Cl)cc2)O1 (stereo not given),1.88% (active)
16,COc1ccc(Cl)cc1Nc1nc(C(F)(F)F)ccc1C(=O)N/N=C/c1c(Cl)cccc1Cl,48.6%
17,CC[C@@H](c1ccc(O)c(O)c1)[C@@H](CC)c1ccc(O)c(O)c1,98%
18,CCCc1n(Cc2ccc3ccccc3c2)cc[n+]1Cc1ccc2ccccc2c1,-32.2% (active)
19,CC(=O)Nc1cc2c3c(cccc3c1)-c1ccccc1-2,64.7%
20,COc1cc(/C=C2\CN(C)CC3=C2Nc2nc(SC)[nH]c(=O)c2C3c2cc(OC)c(OC)c(OC)c2)cc(OC)c1OC (stereo not given),54.9%

row,Compound,growth
1,N#CC(C#N)C(C#N)C#N,89.5%
2,COc1ccc2c(c1)CC[C@@H]1[C@@H]2CC[C@]2(C)[C@@H](O)C(=O)C[C@@H]12,103%
3,Cc1ccc(NC(=O)c2sc3nc4c(cc3c2N)C(=O)CCC4)cc1,86.4%
4,Nc1ccc2c(c1Br)Cc1ccccc1-2,89%
5,CC(C)CC1NC(=O)C(CCCN)NC(=O)C(C(C)C)NC(=O)C2CCCN2C(=O)C(Cc2ccccc2)NC(=O)C(CC(C)C)NC(=O)C(CCCN)NC(=O)C(C(C)C)NC(=O)C2CCCN2C(=O)C(Cc2ccccc2)NC1=O (stereo not given),-77.7% (active)
6,CCCCCc1c(C)[nH]c(/C=C2\N=C(c3ccc[nH]3)C=C2OCc2ccccc2)c1C,-94.6% [100 µM] (active)
7,Cc1ccc(OCC(=O)Nc2ccc(Oc3ccccc3)cc2)c([N+](=O)[O-])n1,98.5%
8,O=C(CN1CCN(c2ccc(Cl)cc2)CC1)N1CCN(c2nnc(-c3ccc(Cl)cc3)c(-c3ccc(Cl)cc3)n2)CC1,89.3%
9,CC(=O)Nc1ccc(C(=O)COc2ccc(/C=C3\CCc4ccccc4C3=O)cc2)cc1,97.1%
10,CCOc1cc(/C=C/C(=O)CC(=O)/C=C/c2ccc(OC(=O)CNc3nc4ccc(OC)cc4s3)c(OCC)c2)ccc1OC(=O)CNc1nc2ccc(OC)cc2s1,-1.58% (active)
11,Cc1[nH]ccc2cc3nc4ccccc4c3cc12,60.3%
12,Clc1ccc2[nH]cc(-c3cncn3CCc3ccccc3)c2c1,40.3%
13,COc1cc(/C=C/C(=O)c2c(C)n([O-])c3ccccc3[n+]2=O)cc(OC)c1OC,27.3%
14,O=C1N=C(N2CCOCC2)S/C1=C\c1cn(-c2ccccc2)nc1-c1ccccc1,53.8%
15,CCOC(=O)CCC(=O)O[C@H]1[C@H](O[C@@H]2[C@@H](C)[C@H](O[C@H]3C[C@@](C)(OC)[C@@H](O)[C@H](C)O3)[C@@H](C)C(=O)O[C@H](CC)[C@@](C)(O)[C@H](O)[C@@H](C)C(=O)[C@H](C)C[C@@]2(C)O)O[C@H](C)C[C@@H]1N(C)C,97.3%
16,COc1cnc2c(c1)C(=O)c1c-2n(CCCN2CCCC2)c(=O)c2cc(F)ccc12,-6.57% (active)
17,COc1cc(Cl)cc(-c2nn(-c3cccc(NC(=O)c4cc(C(F)(F)F)cc(C(F)(F)F)c4)c3)cc2-c2ccncc2)c1,96.8%
18,COc1ccc(OC)c2c1CCC1(C2)NC(=O)NC1=O (stereo not given),114%
19,COc1ccc(NS(=O)(=O)N2CCCCC2)cc1,104%
20,C=C(CN1CCc2c([nH]c3ccccc23)C1)c1ccc(C(=O)Nc2ccon2)cc1,55.4%
